# A selection: hits, their analogues and other compounds. The true share with any hit is near 10%.
# BAZ2B block = blocks human BAZ2B. Q9UIF8. actives 4.4% (n = 360,000). AlphaScreen BAZ2B-H3K14Ac peptide displacement. Potency, µM (titrated, usually from 114 µM), inactives show top-dose activity change, negative = inhibition, most hits filed as inhibitors; note: potency is the fitted concentration of half-maximal effect; % is set by controls: 0 for no effect and ±100 for the full control effect; nearly all actives have a fitted effect of over 60% in size
#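 Protein-peptide AlphaScreen: BAZ2B 50 nM, b-H3K14Ac 50 nM, 1x PBS pH 7.4 + 0.01% Tween-20. Preincubation 30 min RT; cpd 30 min RT (top 110 uM); beads 20 min RT, light-protected.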
# CtBP-E1A inh = blocks the CtBP interaction with E1A | AlphaScreen GST-E1A/His-CtBP binding, 1536-well; hits give low values | actives 0.49% (n = 340,000) | activity change, % (no concentration beside the values); in the data active = activity change below about -65%; inconclusive = mostly about -30% to -63%; note: % is set by controls: 0 for no effect and ±100 for the full control effect
#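 GST-E1A and His-tagged CtBP (125 nM each as 5X stock) were preincubated with pin-transferred compound for 2 h at 37 °C in the dark, then glutathione donor and nickel acceptor beads were added for 1 h before AlphaScreen reading.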
# G9a block = G9a (human) methyltransferase inhibition | G9a H3K9 monomethylation, AlphaScreen, 2 h | actives 8.8% (n = 350,000) | Q96KQ7 | Potency, µM (highest dose often 102 µM), for the others: at the highest dose activity, negative = inhibition, actives largely listed as inhibitors; note: potency is the fitted concentration of half-maximal effect; % is set by controls: 0 for no effect and ±100 for the full control effect; nearly all actives have a fitted effect of over 75% in size
#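 G9a (20 nM) was preincubated 15 min with compound, then reacted 2 h at room temperature with 500 nM biotin-H3K9 peptide and 20 µM SAM. Monomethyl-H3K9 detected by AlphaScreen using anti-H3K9me1 antibody.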
# Six1-Eya2 inh = inhibitors of human Six1/Eya2 interaction; AID 651725; AlphaScreen GST-Six1/His-Eya2 binding, biochemical; hits give low values; Q15475+O00167; actives 0.56% (n = 360,000); activity change, % (no concentration beside the values); in the data active = activity change below about -65%; inconclusive = mostly about -30% to -63%; note: % is set by controls: 0 for no effect and ±100 for the full control effect
#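 Six1/Eya2 binding was read as AlphaScreen signal after compounds were pinned into GST-Six1 plus His-tagged Eya2 (5X stock 250/500 nM) in pH 8.0 Tris/NaCl/TCEP buffer, beads added, then incubated 1 h, 37 C, dark.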
# JMJD2A Tudor inh = JMJD2A Tudor domain (human) inhibition | Potency, µM (doses to about 114 µM), for the others: at the highest dose activity change, negative = inhibition, hits mostly inhibitors | O75164 | AlphaScreen JMJD2A-Tudor / H3K4me3 peptide binding | actives 4.4% (n = 390,000); note: potency is the fitted concentration of half-maximal effect; % is set by controls: 0 for no effect and ±100 for the full control effect; nearly all actives have a fitted effect of over 50% in size
# HP1b binding inh = inhibitors of HP1-beta chromodomain binding to methylated histone tails; AID 540317; Potency, µM (series often up to 114 µM), without a hit: top-dose activity change, negative = inhibition, usual class: inhibitors; AlphaScreen HP1-beta / biotin-H3K9me3 peptide binding; actives 0.56% (n = 390,000); note: potency is the fitted concentration of half-maximal effect; nearly all actives have a fitted effect of over 70% in size
#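 AlphaScreen: HP1-beta (50 nM) preformed 30 min with biotin-H3(1-18)K9me3 peptide (50 nM) in PBS pH 7.4, 0.01% Tween-20. Compound added for 30 min at RT, then streptavidin donor/nickel chelate acceptor beads (10 ug/mL) for 30 min.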
# Starred values were filed as active, the others as inactive; ? = inconclusive; . = not tested or not shown; ! = not active in a repeat; [ ] = remark or other dose. Unless noted, calls come from the whole dose curve; as a rule, active = well fitted inhibition curve with a large enough effect; inconclusive = small, poorly fitted or top-dose-only effect; inactive = no such curve, though single readings can be large or run the other way.
SMILES,BAZ2B block,CtBP-E1A inh,G9a block,Six1-Eya2 inh,JMJD2A Tudor inh,HP1b binding inh
Cc1nn(CCO)c2ncc(C(=O)c3cc(F)ccc3O)cc12,4%,-10,50µM*,4,11%,14%
Cc1c(Cl)cccc1NC(=S)NC1CC1,-22%,11,?,-6,4%,40%
Cc1cc(N2CCN(C)CC2)nc2ccc(NC(=S)N3CCN(c4ccc(Cl)cc4)CC3)cc12,-29%,1,40µM*,5,-30%,-18%
COn1c(=S)[nH]c2ccccc2c1=O,-9%,-3,?,-3,89µM*,12%
CCc1ccc(NC(=O)CSc2cn(CC(=O)N3CCOCC3)c3ccccc23)cc1,-11%,.,-9%[59 µM],.,-6%,24%
CCn1cc(S(=O)(=O)c2cccc(C)c2)c(=O)c2cc(F)c(N3CCN(c4ccccc4)CC3)cc21,-3%,.,-3%[59 µM],.,-8%,11%
Cc1[nH]c2ccc(F)cc2c1CCNC(=O)c1cc2cc(Cl)ccc2oc1=O,-30%,.,5%[59 µM],.,-36%,41%
Oc1c(Cl)cc(Cl)cc1/C=N/c1nccs1,-2%,-24,8.9µM*,-24,-18%,16%
Cc1cccc(NC(=O)CN2C(=S)NC(C)(C)CC2C)c1 (stereo not drawn),2%,1,20µM*,-9,-10%,-1%
CCC(Oc1ccccc1)C(=O)NC1CCCCCC1 (stereo not drawn),7%,1,4%,5,-5%,61%
COc1ccc(CNC(=O)Cn2nc(C)c3nn(-c4ccc(Cl)cc4)c(C)c3c2=O)cc1,8%,.,17%[59 µM],.,-13%,16%[57 µM]
CC(=O)c1c(C)oc2c1cc(NS(=O)(=O)c1ccc(C(=O)O)cc1)c1ccccc12,-7%,-22,?,?,-14%,-19%
Cc1ccn2c(NCc3ccc4c(c3)OCO4)c(-c3ccc(O)cc3)nc2c1,3%,-1,11%[59 µM],2,-2%,14%
COc1ccc(N=Nc2c(C)[nH]c3ccccc23)cc1,.,-25,.,0,50µM*,?
Cc1oc(-c2ccc(Cl)cc2)nc1CS(=O)CC(=O)NCCc1ccccc1 (stereo not drawn),-13%,.,6%[59 µM],.,-27%,20%
CN1CCN(c2ccc(NC(=O)c3cccc(OCc4ccccc4)c3)cc2)CC1,?,-19,16µM*,-17,?,-4%
NNC(=O)c1cn2ccccc2n1,18µM*,-2,3.2µM*,-1,20µM*,28%
CCOC(=O)c1cc(S(=O)(=O)N(C)c2ccccc2)[nH]n1,-14%,.,?,.,-7%,-4%[57 µM]
NC(=O)/C=C/C(=O)Nc1ccc(Cl)cc1,-19%,3,11µM*,10,-35%,-26%
Cc1ccc(C(OCC(O)CNCc2ccc(F)cc2)c2ccccc2)cc1 (stereo not drawn),40µM*,.,?,-1,79µM*,-34%
OC(c1ccc2c(c1)OCO2)c1nccc2ccccc12 (stereo not drawn),-24%,38,45µM*,19,?,54%
COc1cc(/C=C/CN2CCC(CO)(CC3CCCCO3)CC2)ccc1O (stereo not drawn),-24%,-17,56µM*,-1,-16%,2%
Cc1oc(C)c2c(=O)cc(-c3ccc4c(c3)OCO4)cc(OC(=O)c3cccc(Cl)c3)c12,-15%,.,?,.,-34%,17%
COc1ccccc1CNC(=O)C(=O)NCC(c1ccc2c(c1)OCO2)N1CCOCC1 (stereo not drawn),5%,.,7%[59 µM],.,2%,25%[57 µM]
O=c1cnnc(N/N=C/c2ccccn2)[nH]1,8.9µM*,-97*,32%,-92*,3.2µM*,21%
SMILES,BAZ2B block,CtBP-E1A inh,G9a block,Six1-Eya2 inh,JMJD2A Tudor inh,HP1b binding inh
COCCn1c(C)cc(C(=O)COC(=O)C23CC4CC(CC(O)(C4)C2)C3)c1C,?,3,?,-4,-16%,15%
COc1cc(OC)c(OC)cc1/C=N/n1c(-c2n[nH]c3c2CCC3)n[nH]c1=S,-22%,-4,1.6µM*,-4,3.2µM*,-26%
O=C(Nc1ccc(N2CCCCC2)cc1)c1cccnc1Cl,-31%,0,50µM*,0,-24%,27%
Cc1cccc(NC(=O)CSc2nc(-c3cccc(C)c3)nc3c2Cc2c(CO)cnc(C)c2O3)c1,?,.,8%[59 µM],.,-15%,24%
COc1ccccc1NC(=O)CSc1ccc2nnc(-c3cccnc3)n2n1,-5%,-77*,1%[59 µM],-70*,-10%,87%
Cc1ccc2occ(CC(=O)N(Cc3ccc(N(C)C)cc3)C3CCS(=O)(=O)C3)c2c1 (stereo not drawn),45µM*,.,10µM*,.,?,-19%
COC(=O)c1ccc(OC(=O)CCS(=O)(=O)c2ccc(C)cc2)cc1,0%,-15,35µM*,-16,-6%,27%
COc1ccc(N2CCN(Cc3csc(C)c3-c3ccc(C)cc3)CC2)cc1,28µM*,?,11µM*,?,13µM*,35µM*
Cc1[nH]n(-c2ccccc2)c(=O)c1N=Nc1ccccc1C(=O)O,?,.,?,-3,?,-7%
NC(c1csc(Nc2ccccn2)n1)C1CCCCC1 (stereo not drawn),.,-80*,.,?,.,.
O=c1c(-c2ccccc2)nc2cnc(N3CCNCC3)nc2n1Cc1cccs1,.,.,-40%[12.7 µM],.,.,.
CCOc1ccc(-c2cc(-c3nc(-c4cc(OC)c(OC)c(OC)c4)no3)[nH]n2)cc1Cl,1%,.,-3%[59 µM],.,-7%,39%
Cc1cccc(C)c1NC(=O)Cn1cc(S(=O)(=O)Cc2ccc(F)cc2)c2ccccc21,?,.,-32%[59 µM],.,?,-17%
O=S(=O)(Nc1nc2ccc(S(=O)(=O)N3CCCC3)cc2s1)c1ccc(F)cc1,?,-1,40µM*,-3,-28%,-9%
COc1cc(CNc2ccc3[nH]c(=O)[nH]c3c2)ccc1OCc1ccccc1,?,-13,32µM*,-17,-30%,5%
FC(F)(F)c1ccccc1/C=N/n1c(C2CCCCC2)n[nH]c1=S,-36%,.,8.9µM*,2,?,-11%
COc1cc2nc(N(CCCN(C)C)C(=O)c3ccc(C(=O)c4ccccc4)cc3)sc2cc1OC,?,-25,50µM*,-23,?,?
CCOC(=O)c1ccccc1NC(=O)c1cn(CC(C)C)c(=O)c2cc(OC)c(OC)cc12,4%,.,1%[59 µM],.,0%,32%
O=C(Nc1nc(-c2cc(F)ccc2F)cs1)c1ccccn1,0%,-6,31%,-15,20%,58%
O=C(Nc1cc2c(oc1=O)CCCC2=O)c1cccc(Cl)c1,-23%,-5,-11%,-1,-7%,10%
COc1ccc(S(=O)(=O)NCCSc2nnnn2-c2ccccc2)cc1OC,-24%,.,-8%[59 µM],.,-1%,18%

# Screening data as filed in PubChem BioAssay.
